{
  "source": "the supplement of paper PMC10503962",
  "data": [
    {"system": "Trichuris muris adult worms", "experiment": "mean motility score (Paragon pixel variance) of adult worms (arbitrary units); higher = more motile worms, i.e. less anthelmintic effect; extreme values may be limits of the assay", "details": "100 µM; 24 h", "how_it_was_run": "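Single adult Trichuris muris worms, recovered from infected NOD SCID mice, were exposed to drug at 100 μM (1% v/v DMSO) in 100 μL RPMI-1640 with antibiotics in 96-well plates for 24 h at 37°C and 5% CO2. The plates were then filmed on an automated phenotyping platform. The motility score was calculated through Paragon pixel-variance analysis and averaged across replicate wells, with three worms in three wells per drug on three separate occasions.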", "values": [
      {"smiles": "C=CC(N)CCC(=O)O", "note": "(configuration not stated) [vigabatrin]", "mean motility score": 1690},
      {"smiles": "CCc1cccc2c3c([nH]c12)C(CC)(CC(=O)O)OCC3", "note": "(configuration not stated) [etodolac]", "mean motility score": 2190},
      {"smiles": "COc1cc2c(Oc3ccc4[nH]c(C)cc4c3F)ncnc2cc1OCCCN1CCCC1", "note": "[cediranib]", "mean motility score": 0},
      {"smiles": "CC/C(=C(/CC)c1ccc(O)cc1)c1ccc(O)cc1", "note": "[diethylstilbestrol]", "mean motility score": 0},
      {"smiles": "OCC(S)CS", "note": "(configuration not stated) [dimercaprol]", "mean motility score": 1550},
      {"smiles": "CC1CCc2c(N3CCC(O)CC3)c(F)cc3c(=O)c(C(=O)O)cn1c23", "note": "(configuration not stated) [nadifloxacin]", "mean motility score": 2660},
      {"smiles": "Cl.N=C(N)NC(=O)c1nc(Cl)c(N)nc1N", "note": "[amiloride hydrochloride]", "mean motility score": 2260},
      {"smiles": "CN1CCC(=C2c3ccccc3CC(=O)c3sccc32)CC1", "note": "[ketotifen]", "mean motility score": 2220},
      {"smiles": "CC12CC3CC(C)(C1)CC(N)(C3)C2.Cl", "note": "[memantine hydrochloride]", "mean motility score": 2620},
      {"smiles": "NC(=O)CC[C@H](N)C(=O)O", "note": "[glutamine]", "mean motility score": 3380},
      {"smiles": "CN(C)CCc1c[nH]c2ccc(C[C@H]3COC(=O)N3)cc12", "note": "[zolmitriptan]", "mean motility score": 3180},
      {"smiles": "CC(c1cc2ccccc2s1)N(O)C(N)=O", "note": "(configuration not stated) [zileuton]", "mean motility score": 3310},
      {"smiles": "CC(O)(P(=O)(O)O)P(=O)(O)O", "note": "[etidronic acid]", "mean motility score": 3300},
      {"smiles": "Nc1ccc(C(=O)O)c(O)c1", "note": "[aminosalicylic acid]", "mean motility score": 4450},
      {"smiles": "Nc1ccc(S(=O)(=O)Nc2ncccn2)cc1", "note": "[sulfadiazine]", "mean motility score": 2030},
      {"smiles": "CC(C)c1c(C(=O)Nc2ccccc2)c(-c2ccccc2)c(-c2ccc(F)cc2)n1CC[C@@H](O)C[C@@H](O)CC(=O)O", "note": "[atorvastatin]", "mean motility score": 2620},
      {"smiles": "Clc1ccc(COC(Cn2ccnc2)c2ccc(Cl)cc2Cl)c(Cl)c1", "note": "(configuration not stated) [miconazole]", "mean motility score": 122},
      {"smiles": "Cc1ccc(C(=O)Nc2ccc(CN3CCN(C)CC3)c(C(F)(F)F)c2)cc1C#Cc1cnc2cccnn12", "note": "[ponatinib]", "mean motility score": 1760},
      {"smiles": "C=C(CC)C(=O)c1ccc(OCC(=O)O)c(Cl)c1Cl", "note": "[ethacrynic acid]", "mean motility score": 215},
      {"smiles": "CN(C)CCCN1c2ccccc2Sc2ccc(Cl)cc21", "note": "[chlorpromazine]", "mean motility score": 0},
      {"smiles": "CC(C)[C@H](N)C(=O)OCCOCn1cnc2c(=O)nc(N)[nH]c21.Cl", "note": "[valacyclovir hydrochloride]", "mean motility score": 4300},
      {"smiles": "COC(=O)C1=C(C)NC(C)=C(C(=O)OCCN(C)Cc2ccccc2)C1c1cccc([N+](=O)[O-])c1", "note": "(configuration not stated) [nicardipine]", "mean motility score": 0},
      {"smiles": "N=C(N)NC(=N)NCCc1ccccc1", "note": "[phenformin]", "mean motility score": 4260},
      {"smiles": "CN/C(=C\\[N+](=O)[O-])NCCSCc1csc(CN(C)C)n1", "note": "[nizatidine]", "mean motility score": 3800},
      {"smiles": "COc1ccccc1O", "note": "[guaiacol]", "mean motility score": 2150},
      {"smiles": "CN1CCN(CCOc2cc(OC3CCOCC3)c3c(Nc4c(Cl)ccc5c4OCO5)ncnc3c2)CC1", "note": "[saracatinib]", "mean motility score": 1640},
      {"smiles": "CCN[C@H]1C[C@H](C)S(=O)(=O)c2sc(S(N)(=O)=O)cc21", "note": "[dorzolamide]", "mean motility score": 2540},
      {"smiles": "CN1C(C(=O)Nc2ccccn2)=C(O)c2ccccc2S1(=O)=O", "note": "[piroxicam]", "mean motility score": 2510},
      {"smiles": "CC[N+](CC)(CCNC(=O)C(=O)NCC[N+](CC)(CC)Cc1ccccc1Cl)Cc1ccccc1Cl", "note": "[ambenonium]", "mean motility score": 3180},
      {"smiles": "CC(C)(Oc1ccc(C2CC2(Cl)Cl)cc1)C(=O)O", "note": "(configuration not stated) [ciprofibrate]", "mean motility score": 2070},
      {"smiles": "Cl.Nc1c2c(nc3ccccc13)CCCC2", "note": "[tacrine hydrochloride]", "mean motility score": 2770},
      {"smiles": "Cc1nc(O)c(C#N)cc1-c1ccncc1", "note": "[milrinone]", "mean motility score": 4250},
      {"smiles": "CCN(CC)CCNC(=O)c1cc(Cl)c(N)cc1OC", "note": "[metoclopramide]", "mean motility score": 3210},
      {"smiles": "CSCC[C@H](N)C(=O)O", "note": "[methionine]", "mean motility score": 3180},
      {"smiles": "CN(C)C(=O)C(CCN1CCC(O)(c2ccc(Cl)cc2)CC1)(c1ccccc1)c1ccccc1", "note": "[loperamide]", "mean motility score": 0},
      {"smiles": "C[C@@H](Oc1cc(-c2cnn(C3CCNCC3)c2)cnc1N)c1c(Cl)ccc(F)c1Cl", "note": "[crizotinib]", "mean motility score": 284},
      {"smiles": "CCc1c2c(nc3ccc(OC(=O)N4CCC(N5CCCCC5)CC4)cc13)-c1cc3c(c(=O)n1C2)COC(=O)[C@]3(O)CC", "note": "[irinotecan]", "mean motility score": 2280}
    ]}
  ]
}
